In PubChem BioAssay (NCI):
About 83,000 compounds went through this panel and 20% of them were active in at least one assay; those are over-represented in the sample as a whole.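 Compound tested at a single concentration for 48 hours in 96-well plates; a percent growth value below 10 was scored as active.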 A number with no mark means an inactive call. Calls of active or inactive are those of the source. *1 amine or outer side, *2 acyl side, *3 side chain or, on linkers, in order; H or OH if unused. Where a SMILES comes first, the peptide text is derived from it. Bridges are numbered along the chain shown (N, C = ends). Roman numbers before positions name the chains, in order. [ ]: non-standard residue; d: D form. ξ: configuration not given here. Actinocin(1to9) = Cc1c2oc3c(C)ccc(C(=O)[*:2])c3nc-2c(C(=O)[*:1])c(N)c1=O; NMeV = CN[CH](C(=O)O)C(C)C; ξD = NC(CC(=O)O)C(=O)O; Sar = CNCC(=O)O

Test system: HCT-15 colon
Assay: NCI-60 one-dose screen, 48 h (100 = growth as untreated, 0 = no growth, -100 = all killed)
Conditions: 10 µM unless noted
Procedure: Growth inhibition of the HCT-15 human tumor cell line is measured as a screen for anti-cancer activity. Cells are grown in 96 well plates and exposed to the test compound for 48 hours. Compounds are tested at a single concentration, which is 10^-5 M for most compounds. The reported endpoint is percent growth (GI% or GIPRCNT), where numbers from 0 - 100% represent growth inhibition, and numbers from -100% - 0 represent cell death. For example, a value of 40 represents 60% growth inhibition. A value of 0 means no net growth occurred over the course of the experiment. A value of -40 indicates 40% of cells at the beginning of the experiment died by the end of the experiment. A value of -100 means all cells are dead at the end of the experiment.
NCI-60 Human Tumor Cell Lines Screen was performed using the standard one-dose NCI protocol, which is described in more detail at https://dtp.cancer.gov/discovery_development/nci-60/default.htm.
Compounds with GIPRCNT values below 10 were considered active. Activity score was based on GIPRCNT using the following formula: […]
Score is 0 for GIPRCNT values of 100 or above, 50 for GIPRCNT values of 0, and 100 for GIPRCNT values of -100.

SMILES | growth
O=C(/C=C/c1ccccc1)c1ccccc1O | 67.3%
Oc1cc(Cl)ccc1Cc1ccc(Cl)cc1O | 52%
Oc1ccc(Cl)cc1C(c1cc(Cl)ccc1O)C(Cl)(Cl)Cl | 3.95% (active)
CCCCC(CCc1ccc([N+](=O)[O-])cc1)(C(C)=O)C(=O)OCC (stereo not given) | 94.7%
CCC(C)(O)Cc1ccc(Cl)cc1 (stereo not given) | 103%
CCCCCCN(CCCCCC)CCCNc1nccc2ccccc12 | 17%
NCC(=O)NC(CC(=O)O)C(=O)O (stereo not given) (H-Gly-[ξD]-OH) | 105%
O=C(c1ccccc1)c1cc2ccccc2oc1=O | 108%
CCC1C[N+]2=C(c3cc(OC)c(OC)cc3CC2)c2c1cc1n2CCc2cc(OC)c(OC)cc2-1 (stereo not given) | 87.9%
CC(C)(C)CC(C)(C)c1ccc(OCCOCCSC(=N)N)cc1 | 0.972% (active)
COc1cc(/C=C/C(=O)CC(=O)/C=C/c2ccc(O)c(OC)c2)ccc1O | 13.8%
Cc1ccc(Nc2ccc(O)c3c2C(=O)c2c(O)ccc(Nc4ccc(C)cc4)c2C3=O)cc1 | 94.8%
Cc1cc(C)c(C#N)c(Sc2nc(C)c([N+](=O)[O-])c(C)c2C#N)n1 | 58.8%
CCCCCCCCc1cc(Cl)c(O)c(Cl)c1 | 115%
C(=N\Nc1ccc2ccccc2n1)/c1ccccn1 | 28.5%
NC(=S)N/N=C\c1nccc2c(N)cccc12 | 29.6%
Nc1cccc2cccc([N+](=O)[O-])c12 | 105%
CN(C)c1ccc(/C=C/c2ccnc3ccccc23)cc1 | 26.8%
O=[N+]([O-])/C(=C/c1ccccc1)c1ccccc1 | 99.6%
Cc1cc(C(N)=O)cc(C)c1C(=O)OCCCl | 111%

SMILES | growth
O=C(CBr)c1ccc(OC(=O)c2ccccc2)cc1 | 101%
c1ccc(-c2cccc(-c3ccccn3)n2)nc1 | 28%
CCc1cnc2ccccc2c1/C=C/c1ccc(N(C)C)cc1 | 26%
O=C(C[P+](c1ccccc1)(c1ccccc1)c1ccccc1)c1ccccc1 | 97.5%
O=C(c1ccccc1)N(CCCl)C(=O)N(CCCl)C(=O)c1ccccc1 | 99.4%
O=C1C=CC(O)=CC1=P(c1ccccc1)(c1ccccc1)c1ccccc1 | 96.2%
CCCCC(C=O)(C=C=C(C)C)CC (stereo not given) | 98.2%
CCOC(=O)/C(=C\c1ccc2ccccc2c1)P(=O)(OCC)OCC | 2.93% (active)
Nc1nc(N)c2cc(Sc3cccc(C(F)(F)F)c3)ccc2n1 | 24.3%
O=C1Nc2ccc(Br)cc2C1=O | 100%
O=C(CCl)N(c1ccccc1)c1ccccc1 | 105%
Oc1ccccc1N=Cc1ccccc1 | 58.5%
CCC(C)C1NC(=O)C(NC(=O)c2c3nc4c(C(=O)NC5C(=O)NC(C(C)CC)C(=O)N6CCCC6C(=O)N(C)CC(=O)N(C)C(C(C)C)C(=O)OC5C)ccc(C)c4oc-3c(C)c(=O)c2N)C(C)OC(=O)C(C(C)C)N(C)C(=O)CN(C)C(=O)C2CCCN2C1=O (stereo not given) (I: TIP[Sar][NMeV] / II: TIP[Sar][NMeV]; ester I:1-I:C, II:1-II:C; linker I:N-II:N via Actinocin(1to9); configuration not given here) | 2.48% (active)
CC12CCC(O)CC1=CCC1C2CCC2(C)C3=NN=CC3CC12 (stereo not given) | 95.1%
CCSc1nc2ccccc2o1 | 102%
Cc1ccc(N2C(=O)C=CC2=O)cc1 | 114%
CCCCCCCCCCCCN1C(C)=CS/C1=C\C=C\c1scc(C)[n+]1CCCCCCCCCCCC | 56.6%
CC1(C)N=c2cc3c(cc2N1c1ccc(Cl)cc1)=Nc1ccccc1N3c1ccc(Cl)cc1 | 33.2%
CC1=CC(=O)C=CC1(C)C(Cl)(Cl)Cl (stereo not given) | 97.3%
COC(=O)[C@]1(C)CCC[C@]2(C)c3ccc(C(C)C)cc3C(=O)[C@@H](Br)[C@@H]12 | 69.6%
